Assay [1] is described as follows: TAMU_PeakParms_SingleDonor1434_QT: Texas A&M University (TAMU) 1.5-hr Human Induced Pluripotent Stem Cell (iPSC)-derived Cardiomyocytes Calcium (Ca+2) Flux Assay for Cardiotoxicity: QT (decay-rise ratio) (AID 2284235; active means hit-call score of the fitted dose curve at least 0.9, where 1 is the maximum). The procedure, abridged:
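iPSC-derived cardiomyocytes (single donor 1434) dosed at 0.2, 1, 10, 100 uM final in 0.5% DMSO, 90 min at 37C. Ca2+ flux fluorescence decay/rise ratio; EC05 (5% increase versus DMSO) as POD, excluding beat-arrest and severe-notch data.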

Assay [2] in a line: CCTE_Mundy_HCI_Cortical_NOG_BPCount: CCTE's Neurite Outgrowth Assay in rat cortical cells for Branch Point Count, Mundy Lab (AID 2284237).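 On AC50: branch points counted about two days after chemical exposure.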 As for the experimental part:
CCTE_Mundy_HCI_Cortical_NOG is a multiplexed, cell-based-readout assay that uses rat primary cortical cells with measurements taken at 50.33 hours after chemical dosing in a microplate: 96-well plate.CCTE_Mundy_HCI_Cortical_NOG_BPCount is one of four components of the CCTE_Mundy_HCI_Cortical_NOG assay. It measures neurite outgrowth related to the number of branch points using High Content Imaging of fluorescently labelled markers.[…] Using a type of morphology reporter, loss -of-signal activity can be used to understand developmental effects.
Exposure starts 2 hours post-plating by adding 10 ul of the working solution to 90 ul of media in the wells for a 1/10 dilution. Forty-eight hours after chemical treatment cells are fixed by direct addition of 100 ul of warm (37C) Dulbecco's phosphate buffered saline (DPBS) fixative solution containing 8% paraformaldehyde, 8% sucrose, and 0.1% of 3 mg/ml Hoechst 33342 into each well. Primary antibodies are prepared by dilution in Immunocytochemical Staining Buffer (ISB), 10X Dulbecco's PBS, 0.1% Saponin, 5% Bovine Serum Albumin, 0.5% NaN3 (Sodium Azide) and betaIII-tubulin (rabbit anti-betaIII-tubulin, 1:800) followed by Alexa Fluor-488 secondary (1:500) to label neuronal cell bodies and neurites. A Cellomics ArrayScan VTi HCS Reader is used for automated image acquisition and analysis of neurite outgrowth.

A short description of assay [3]: TAMU_HCS_1.5hr_SingleDonor1434_Cytotoxicity: Cytotoxicity Assessment using High-content Screening (HCS) Fluorescent Imaging for the Texas A&M University (TAMU) 1.5-hr Human Induced Pluripotent Stem Cell (iPSC)-derived Cardiotoxicity Assay (AID 2284234; active means hit-call score of the fitted dose curve at least 0.9, where 1 is the maximum). The essentials: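 Human iPSC-derived cardiomyocytes dosed at 0.2, 1, 10, 100 uM final (0.5% DMSO) for 90 min at 37 C. Hoechst 33342-stained nuclei counted by 10x high-content imaging; POD is EC10, a 10% drop in total cell count versus DMSO.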

Assay [4] can be described thus: CCTE_Mundy_HCI_Cortical_NOG_NeuronCount: CCTE's Neurite Outgrowth Assay in rat cortical cells for Neuron Count, Mundy Lab (AID 2284236; active means hit-call score of the fitted dose curve at least 0.9, where 1 is the maximum;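 further: neurons counted by imaging betaIII-tubulin and Hoechst stained cortical cells; cells exposed to compound for about 48 hours before fixation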). The procedure, abridged:
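Read-out: neuron number by high-content imaging of betaIII-tubulin (Alexa Fluor-488) and Hoechst-labelled rat primary cortical cells.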

The nature of assay [5]: BSK_BT_Bcell_Proliferation: Viability Assessment in the BioMAP Diversity Plus: BT Assay for B cell Proliferation (AID 2284227). Particulars: primary human B cells with PBMC. The essentials:
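Human B cells co-cultured with PBMC were dosed with test chemicals and relative cell number was quantified by SRB staining at 72 h. Cells were fixed in 10% TCA, stained with 0.1% SRB and read at 560 nm. Activity was fitted in the positive direction against DMSO.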

Read-out in assay [6]: Interleukin 6 (IL6), IL6 (gene 3569)
Description: BSK_BT_xIL6: BioMAP Diversity Plus: BT Assay for Interleukin 6 (IL6) Biomarker Activity (AID 2284228). To be noted: primary human B cells with PBMC. The essentials:
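B cells and peripheral blood mononuclear cells (human primary co-culture) were dosed with chemical, and after 24 h IL-6 released into the medium was measured by Luminex xMAP. Responses were analysed as gain of signal over DMSO control.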

Read-out in assay [7]: Tumor necrosis factor (Homo sapiens) (UniProt P01375)
The assay is described as follows: BSK_BT_xTNFa: BioMAP Diversity Plus: BT Assay for Tumor necrosis factor alpha (TNF-alpha) Biomarker Activity (AID 2284230). Particulars: primary human B cells with PBMC. The essentials: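 B cells with PBMC in co-culture, dosed and sampled at 24 h; secreted TNF-alpha measured by Luminex xMAP bead assay. Activity fitted in the gain direction against DMSO as negative control and baseline.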

Read-out in assay [8]: Vascular cell adhesion molecule 1 (VCAM1), VCAM1 (gene 7412)
Description: BSK_MyoF_VCAM1: BioMAP Diversity Plus: MyoF Assay for Vascular cell adhesion molecule 1 (VCAM1) Biomarker Activity (AID 2284231). To be noted: primary human lung fibroblasts. The procedure, abridged:
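ELISA read-out of VCAM-1 on human lung fibroblasts 24 h after chemical treatment, with positive-direction curve fitting relative to DMSO controls. Parallel cultures were stained with sulforhodamine B for total protein to flag overt cytotoxicity.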

Read-out in assay [9]: Collagen I, COL1A1 (gene 1277)
The assay is described as follows: BSK_MyoF_CollagenI: BioMAP Diversity Plus: MyoF Assay for Collagen I Biomarker Activity (AID 2284238). Particulars: primary human lung fibroblasts. As for the experimental part:
BSK_MyoF is a cell-based, multiplexed-readout assay that uses lung fibroblasts, […], with measurements taken at 24 hours after chemical dosing in a microplate: 96-well plate.BSK_MyoF_CollagenI is an assay component measured in the BSK_MyoF assay. It measures Collagen I antibody related to regulation of gene expression using ELISA technology.Data from the assay component BSK_MyoF_CollagenI was analyzed at the endpoint, BSK_MyoF_CollagenI, in the positive analysis fitting direction relative to DMSO as the negative control and baseline of activity. Using a type of binding reporter, gain or loss-of-signal activity can be used to understand protein changes. To generalize the intended target to other relatable targets, this assay endpoint is annotated to the 'cell adhesion molecules' intended target family, where the subfamily is 'collagen'.
The levels of cell surface (or secreted, indicated by the prefix "s") biomarker endpoints were measured by ELISA. Overt cytotoxicity to cells in confluent adherent cultures (all systems other than the BT system) was assessed by measuring total protein levels using sulforhodamine B (SRB) staining in parallel cultures at the time of biomarker measurements, indicated as SRB endpoints. For proliferation assays for adherent cell types, individual cell types are cultured at sub-confluence and relative cell numbers quantified by SRB staining at time points optimized for each system (48 h: 3C and CASM3C systems; 72 h: BT and HDF3CGF systems; 96 h: SAg system). SRB was performed by staining cells with 0.1% SRB after fixation with 10% TCA and reading wells at 560 nm.Viability and proliferation of PBMC (T cells) was quantified by Alamar Blue reduction for the SAg and BT systems. For PBMC viability (referred to as PBMC Cytotoxicity within the assay endpoint names), cells were plated (75,000/well in a 96-well plate) and then chemical samples added for 1 h before addition of activators, SEB and TSST-1 (20 ng/mL final concentration each). Cells were incubated for 90 h. Then, Alamar Blue (20 uL/well) (Invitrogen, Cat DAL1100) was added for 6 h, and the plates were read with a fluorescence microplate reader at 546/580 nm (excitation/emission). For PBMC proliferation, cells were plated and activated as above but incubated for only 16 h prior to addition of Alamar Blue. Plates were read after 6 h.

Assay [10] can be described thus: UKN2_HCS_IMR90_cell_viability: Viability Assessment in the University of Konstanz (UKN) Leist Lab Neural Crest Cell Migration Assay in human induced IMR90 Pluripotent Stem Cells (UKN2) (AID 2284233).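 Further: viability of neural crest cells differentiated from IMR90 iPSC measured by calcein-AM fluorescence imaging; cells exposed to compound for 24 h after a 24 h migration phase.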 The essentials:
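Human IMR90-derived neural crest cells were allowed to migrate for 24 h into a cell-free zone, then exposed to test chemicals for 24 h. Calcein-AM and Hoechst staining with high-content imaging gave viability, analysed against DMSO baseline.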

Values joined by “and” are separate entries in the source; they are usually repeats but may differ in a detail not shown here. Equal entries are not always repeated. Results filed as inconclusive are left out. Some compounds were tested as several samples or in several runs, with calls that do not always agree. Active and inactive are the calls of the source. How the source made its calls, unless noted: active means hit-call score of the fitted dose curve at least 0.9, where 1 is the maximum; inactive means score below 0.9.

Chain of Tumor necrosis factor (Homo sapiens) (P01375 whole entry, looked up): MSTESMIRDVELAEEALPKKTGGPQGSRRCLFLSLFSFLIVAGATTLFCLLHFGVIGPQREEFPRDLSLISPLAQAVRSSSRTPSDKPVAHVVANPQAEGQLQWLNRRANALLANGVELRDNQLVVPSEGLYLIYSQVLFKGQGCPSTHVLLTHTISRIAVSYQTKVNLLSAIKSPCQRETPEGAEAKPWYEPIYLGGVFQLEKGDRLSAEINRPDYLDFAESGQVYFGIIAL

Consider `C=CC(N)=O`, for which the result in [1] and in [2] was inactive.
As for `ClC1=C(Cl)[C@]2(Cl)[C@@H]3[C@@H]4C[C@@H]([C@H]5O[C@@H]45)[C@@H]3[C@@]1(Cl)C2(Cl)Cl`, the call in assay [3] and in assay [1] was inactive. Also, the concentration at half-maximal activity (AC50) in [4] was 21.7 µM (active).
With `O=C(O)C(F)(F)C(F)(F)C(F)(F)C(F)(F)C(F)(F)F`, the result in assay [5], in [6], in [7], in assay [8] and in assay [9] was inactive.
Consider `O=S(=O)(O)C(F)(F)C(F)(F)C(F)(F)C(F)(F)F`, for which the result in assay [5], in assay [6], in [7], in assay [8], in assay [10] and in assay [4] was inactive. In addition, the call in assay [2] and in [9] was inactive.
`O=S(=O)(O)C(F)(F)C(F)(F)C(F)(F)C(F)(F)C(F)(F)C(F)(F)F`: the result in assay [5], in [6], in [7], in assay [8], in assay [10] and in [4] was inactive. The result in [2] and in [9] was inactive.
For `COc1ccc(O)c(C(C)(C)C)c1`, the outcome in assay [2] was inactive.
Take `CCOP(=S)(OCC)SCSC(C)(C)C`: the result in assay [10] was inactive. In assay [4], the AC50 is 68.1 µM (active).
On to `O=C(O)C(F)(F)C(F)(F)C(F)(F)C(F)(F)C(F)(F)C(F)(F)C(F)(F)C(F)(F)F`, for which the concentration at half-maximal activity (AC50) is 30 µM (active) in assay [5]; 49.8 µM (active) in assay [7]; 30 µM (active) and 42.6 µM (active) in [8]; 37.9 µM (active) and 34.1 µM (active) in [9]. In addition, the result in assay [5], in assay [6] and in assay [7] was inactive.
In the case of `CO/C=C(/C(=O)OC)c1ccccc1COc1cccc(C(F)(F)F)n1`, the AC50 in assay [10] was 50 µM (active); in assay [4] it was 2.81 µM (active); in assay [2] it was 1.28 µM (active).
Consider `Oc1c(Cl)c(Cl)c(Cl)c(Cl)c1Cl`, for which the result in assay [5], in assay [6] and in assay [7] was inactive. In addition, the AC50 is 2.41 µM (active) in [8] and 2.58 µM (active) in assay [9].
Take `NS(=O)(=O)C(F)(F)C(F)(F)C(F)(F)C(F)(F)C(F)(F)C(F)(F)C(F)(F)C(F)(F)F`: the outcome in assay [5] was inactive. Moreover, the half-maximal activity concentration (AC50) was 44.5 µM (active) and 43.1 µM (active) in assay [6]; 46.3 µM (active) and 25 µM (active) in assay [7]; 20.2 µM (active) and 26.5 µM (active) in [8]; 22.6 µM (active) in [9].
`ClC1=C(Cl)[C@]2(Cl)[C@@H]3[C@@H](Cl)[C@H]4O[C@H]4[C@@H]3C1(Cl)C2(Cl)Cl`: the AC50 in assay [4] is 34.2 µM (active); in assay [2], 9.79 µM (active).
Regarding `Sc1ccccc1`, the outcome in assay [5], in [6], in assay [7], in assay [8] and in [9] was inactive.
Consider `O=C(O)C(F)(F)C(F)(F)C(F)(F)C(F)(F)C(F)(F)C(F)(F)C(F)(F)C(F)(F)C(F)(F)F`, for which the AC50 was 20.4 µM (active) in assay [5]; 48.6 µM (active) and 44.7 µM (active) in [8]; 15.8 µM (active) and 18.9 µM (active) in assay [9]. Also, the result in [5], in assay [6] and in assay [7] was inactive.

(Values after PubChem BioAssay (EPA / NIEHS).)
